These results are taken from PubChem BioAssay (NCI).

About 79,000 compounds went through this panel and 15% of them were active in at least one assay; those are over-represented in the sample as a whole. A number with no mark means an inactive call. Activity calls are given as the source filed them. Cut-off read from the data, not from the text of the source: active = growth inhibition above about 70%; inactive = the rest.

Assay [1] in a line: NCI Yeast Anticancer Drug Screen. Data for the rad50 strain (AID 155).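 Note: 0% = growth of vehicle-only cultures of the same strain.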 The note with it: S. cerevisiae rad50 strain growth inhibition; at 50.0 µM; hits give high values. An outline of the steps: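 DNA repair mutant yeast, compound exposure, growth read-out; inhibition is taken relative to vehicle.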
A short description of assay [2]: NCI Yeast Anticancer Drug Screen. Data for the mec2-1 strain (AID 157). The settings on record: S. cerevisiae mec2-1 strain, at 50.0 µM, hits give high values. The gist of the method: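 mec2-1 yeast strain, carrying an alteration in DNA damage repair or cell cycle control, was exposed to compounds; growth inhibition was measured relative to vehicle-treated controls.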

Assay [3] can be described thus: NCI Yeast Anticancer Drug Screen. Data for the sgs1 mgt1 strain (AID 161).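 Note: 0% = growth of cultures given vehicle only.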 The settings on record: S. cerevisiae sgs1 mgt1 strain, at 50.0 µM, hits give high values. An outline of the steps: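 This yeast growth screen uses a strain with defined DNA-repair lesions; compound-treated growth is compared with vehicle-treated growth.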
The nature of assay [4]: NCI Yeast Anticancer Drug Screen. Data for the cln2 rad14 strain (AID 165).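 Note: 0% = growth equal to vehicle treated cultures.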 The note with it: S. cerevisiae cln2 rad14 strain, at 50.0 µM, hits give high values. An outline of the steps:
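Yeast carrying cln2 and rad14 alterations (cell cycle control and DNA damage repair) were exposed to compounds. Growth inhibition was measured against vehicle-treated controls.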

Assay [5] can be described thus: NCI Yeast Anticancer Drug Screen. Data for the bub3 strain (AID 167). The note with it: S. cerevisiae bub3 mutant strain, at 50.0 µM, hits give high values. An outline of the steps: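 In this screen, a yeast mutant lacking normal mitotic checkpoint function is challenged with compound. Relative growth versus vehicle gives the inhibition value.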
Assay [6] in a line: NCI Yeast Anticancer Drug Screen. Data for the mlh1 rad18 strain (AID 175). The settings on record: S. cerevisiae mlh1 rad18 strain growth inhibition; at 50.0 µM; hits give high values. The gist of the method: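 Growth inhibition of the yeast strain was measured after compound exposure and expressed relative to vehicle-treated controls. The strain carries defined defects in DNA damage repair.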

In the case of `C/C(=C\c1ccccc1)C(O)S(=O)(=O)O` (stereo not given), the growth inhibition in assay [1] was 4.5%; in assay [2], -0.35%; in assay [3], -2.9%; in assay [4] it was 11.9%; in assay [5], -12.1%; in assay [6] it was -4.55%.
With `c1ccc(-c2ccc[n+](C[n+]3cccc(-c4ccccn4)c3)c2)nc1`, the growth inhibition in assay [1] was 10.2%; in assay [2], -10.5%; in assay [3] it was -22.9%; in assay [4], -8.5%; in assay [5], -3.8%; in assay [6], 33.1%.
As for `COc1ccc2c(c1)CC/C(=C\c1ccccn1)C2=O`, the growth inhibition in assay [1] is 41.5%; in assay [2] it was 33.5%; in assay [3], 16.8%; in assay [4] it was 24.4%; in assay [5], 19.5%; in assay [6], 14.4%.
Consider `O=C(N[C@@H](CCl)[C@H](Cl)c1ccc([N+](=O)[O-])cc1)c1ccc([N+](=O)[O-])o1`, for which the growth inhibition in assay [1] was 85.3% (active); in assay [2], 76.2% (active); in assay [3], 93.3% (active); in assay [4], 83.7% (active); in assay [5], 87.3% (active); in assay [6], 92.8% (active).
As to `CCOc1ccc(/C=C2/NC(=S)N(CN3CCCCC3)C2=O)cc1`, the growth inhibition is 5.25% in assay [1]; -28.7% in assay [2]; 25.1% in assay [3]; -18.9% in assay [4]; -1.5% in assay [5]; 24.6% in assay [6].
Turning to `COc1cc(C)cc2c(-c3c(O)cc(O)c4c3CC(C)N[C@H]4C)cc(-c3cc(-c4c(O)cc(O)c5c4CC(C)N[C@H]5C)c4cc(C)cc(OC)c4c3O)c(O)c12` (stereo not given in full), the growth inhibition in assay [1] was 15.2%; in assay [2] it was -20.4%; in assay [3], 7.9%; in assay [4], 18.9%; in assay [5] it was -13.9%; in assay [6], 16.5%.
Regarding `COC1/C=C/C(C)C(C(C)C(OC)C(C)CCC(=O)C(C)C(C/C=C/N(C)C=O)OC)OC(=O)/C=C/C=C(\C)CC(OC)C(OC)C2=CC(=O)O[C@@H](C(C)C(OC)CC(OC)/C=C/C(C)C(O)C1)[C@H]2O` (stereo not given in full), the growth inhibition was 86.8% (active) in assay [1]; 90.2% (active) in assay [2]; 90% (active) in assay [3]; 89.8% (active) in assay [4]; 87.7% (active) in assay [5]; 91% (active) in assay [6].
As to `CC(=O)Nc1ccc(Cc2ccc(O)cc2)cc1`, the growth inhibition in assay [1] is 1.55%; in assay [2] it was 6.65%; in assay [3], -3.75%; in assay [4], -31.1%; in assay [5], -3.55%; in assay [6], -1.45%.
Regarding `O=C(O)C(CS(=O)(=O)O)S(=O)(=O)O` (stereo not given), the growth inhibition in assay [1] is -10.3%; in assay [2], -18.2%; in assay [3], -1.9%; in assay [4], -7.15%; in assay [5], 3.15%; in assay [6] it was -10.5%.
`CSc1ccc(C2OC(=O)c3ccccc32)c2ccccc12` (stereo not given): the growth inhibition in assay [1] is 20.4%; in assay [2] it was -11.6%; in assay [3], 21.2%; in assay [4] it was 8.25%; in assay [5] it was -14.8%; in assay [6], 5.1%.
As for `O=C(O)c1c(Br)c(Br)c(Br)c(Br)c1C(=O)Nc1cc([N+](=O)[O-])ccc1O`, the growth inhibition is 14.2% in assay [1]; -8.45% in assay [2]; 8.9% in assay [3]; 7.9% in assay [4]; 4.05% in assay [5]; 3.85% in assay [6].
`C/C(=C\c1ccccc1)C(O)C(=O)c1nc2ccc(Cl)cc2[nH]c1=O` (stereo not given): the growth inhibition is 10.3% in assay [1]; -15.4% in assay [2]; 6.15% in assay [3]; 26% in assay [4]; -14.2% in assay [5]; 6.55% in assay [6].
Consider `COCCCN1COCC(COc2ccc(Cl)cc2)OC1` (stereo not given), for which the growth inhibition in assay [1] was -17.9%; in assay [2] it was -35%; in assay [3] it was -32.2%; in assay [4] it was -23.2%; in assay [5], -36.6%; in assay [6] it was -27.9%.
Take `CCOc1cc[n+](C)c2ccc(C)cc12`: the growth inhibition in assay [1] is 13.6%; in assay [2] it was 12.8%; in assay [3], 11.3%; in assay [4] it was 16.3%; in assay [5] it was 21.5%; in assay [6], 26.7%.
Turning to `Cc1ccccc1S(=O)(=O)OC1NS(=O)(=O)c2ccccc21` (stereo not given), the growth inhibition in assay [1] was 15.8%; in assay [2], -1%; in assay [3], -36.9%; in assay [4], -15.6%; in assay [5] it was -23.3%; in assay [6], 2.9%.
Consider `COc1c(NC(=O)c2c(Br)c(Br)c(Br)c(Br)c2C(=O)O)cccc1[N+](=O)[O-]`, for which the growth inhibition in assay [1] was 1.5%; in assay [2], 6.65%; in assay [3], 7.65%; in assay [4], -4.2%; in assay [5], -1.2%; in assay [6], 17.1%.
Regarding `O=c1[nH]c(=O)n(C2CC(O)C(CO)O2)cc1OC/C=C/Cc1ccccc1` (stereo not given), the growth inhibition in assay [1] is -22.1%; in assay [2], -12.8%; in assay [3] it was 0.95%; in assay [4], 7.75%; in assay [5] it was -10.4%; in assay [6], -20.7%.
As for `Cc1ccc(S(=O)(=O)C23N=NC(C)(C)C2C2CCC3C2)cc1` (stereo not given), the growth inhibition in assay [1] was -8.4%; in assay [2], -12%; in assay [3], 1.1%; in assay [4], -59.2%; in assay [5], -50.3%; in assay [6], 3.75%.
Turning to `Cc1ccc2c(N(C)C)cc(N(C)C)nc2c1C`, the growth inhibition was -0.15% in assay [1]; 4.4% in assay [2]; -9.2% in assay [3]; -48% in assay [4]; -1.1% in assay [5]; 15.5% in assay [6].
Regarding `c1ccc(CCc2ccncc2)cc1`, the growth inhibition in assay [1] is -3.05%; in assay [2], -22.6%; in assay [3] it was -8.35%; in assay [4] it was -26.5%; in assay [5] it was 3.6%; in assay [6], -13.3%.
